Test results reported in PubChem BioAssay (NCI).
The panel holds about 83,000 compounds, 20% with a hit somewhere; the sample as a whole holds those more often.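 In brief: 96-well plates, 48 h treatment, single concentration, percent growth endpoint.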 Active and inactive are the calls of the source. Rule for the calls: active = growth percent below 10; inactive = the rest.

The compounds below were run on A549/ATCC NSCLC (assay: NCI-60 one-dose screen, 48 h (100 = growth as untreated, 0 = no growth, -100 = all killed)). Settings: 10 µM unless noted.

| Structure (SMILES) | growth |
| --- | --- |
| CCOC(=O)c1c(C)[nH]c(C(=O)CCC(=O)OC)c1C | 93.3% (inactive) |
| C=C1C(=O)O[C@H]2[C@H]1CC/C(COC(=O)NCc1ccc(Cn3c(=O)sn(CCCCl)c3=O)cc1)=C\CC[C@@]1(C)O[C@@H]21 | 90.5% (inactive) |
| COc1cc(C2C=C(c3cccc(NC(C)=O)c3)Nc3ncnn32)cc(OC)c1OC (configuration not stated) | 45.5% (inactive) |
| O=C(Oc1ccc[nH]c1=O)c1cc([N+](=O)[O-])cc([N+](=O)[O-])c1 | 77.3% (inactive) |
| COc1ccc(Oc2nc(Nc3ccc(N4CCOCC4)nc3)ncc2NC(=O)c2cc(OC)cc(OC)c2)cc1 | 84.6% (inactive) |
| COC(=O)c1ccc2oc(NC(=O)c3ccc(N4CCOCC4)c([N+](=O)[O-])c3)nc2c1 | 98.7% (inactive) |
| O=C1Nc2ccccc2/C1=N/N=C/c1ccc(OC2OC(CO)C(O)C(O)C2O)cc1 (configuration not stated) | 102% (inactive) |
| C=CC(=O)Nc1cccc(C)c1Nc1cc(-c2cccnc2Cc2c(C)c(OC)cc(OC)c2C)ncn1 | 8.38% (active) |
| OC(COc1cccc2ccccc12)CN1CCN(c2ccccc2)CC1 (configuration not stated) | 102% (inactive) |
| CC(=O)Nc1cccc(C2=CC(c3ccc(C)cc3)n3ncnc3N2)c1 (configuration not stated) | 108% (inactive) |
| O=C(CC12CC3CC(CC(C3)C1)C2)NCCOCCOCCNC(=O)c1cc2c(o1)C(=O)c1ccccc1C2=O | -61.7% (active) |
| N=C(N)c1ccc(-c2ccc(/C=C/c3ccccc3)s2)cc1 | 12.7% (inactive) |
| CNC1(C#N)CCN(Cc2ccccc2)CC1 | 98.1% (inactive) |
| O=C(/C=C/C12c3ccccc3C(c3ccccc31)C1C(=O)N(c3ccccc3)C(=O)C12)c1ccc(Cl)cc1 (configuration not stated) | 25.1% (inactive) |
| CCNCCNc1cc(-c2ccc(Cl)cc2)c(C#N)c2nc3ccccc3n12 | 6.12% (active) |
| CN(C)c1ccc2cc(-c3ccccc3F)c(N)nc2c1 | 22.1% (inactive) |
| O=C1Nc2ccccc2/C1=N/N=C/c1c[nH]c2ccccc12 | 78.4% (inactive) |
| COc1ccc(/C=C(\C#N)n2nnc3ccccc32)cc1 | 19.5% (inactive) |
| N#Cc1c(Oc2ccc([N+](=O)[O-])cc2)nc2sc3cc(Cl)ccc3n2c1=N | 72.9% (inactive) |
| O=C(NCCOCCOCCOCCNC(=O)c1cc2c(o1)C(=O)c1ccccc1C2=O)NC12CC3CC(CC(C3)C1)C2 | -47.6% (active) |
| O=C(Oc1ccc([N+](=O)[O-])cc1)c1ccc(CBr)cc1 | 97.9% (inactive) |
| CCn1c(Sc2nnc(NC(=O)CCN3CCCC3)s2)nc2c1c(=O)n(C)c(=O)n2C | 99.3% (inactive) |
| CC(=[N-])N1CCC[C@@H](Nc2c3ccccc3nc3ccccc23)C1.[Cl][Pt].[NH-]CCC[NH-] | 7.75% (active) |

Each compound was assayed on 786-0 renal in the same assay as above. Settings: 10 µM unless noted.

| Structure (SMILES) | growth |
| --- | --- |
| CC(=O)Nc1ccc2c(c1)Cc1c(F)cccc1-2 | 115% (inactive) |
| COc1ccc(-c2cncnc2N)cc1OC | 107% (inactive) |
| CN(C)c1ccc2cc(-c3ccc(Cl)c(Cl)c3)c(N)nc2c1 | 55.4% (inactive) |
| O=C(Nc1ccccn1)[C@H](O)[C@@H](O)C(=O)N1CCOCC1 | 107% (inactive) |
| O=C(NC(=S)Nc1ccc(-c2nc3ccccc3[nH]2)cc1)c1ccc2ccccc2c1 | -67.5% (active) |
| CCCCCCN(CCCCCC)CC(O)c1cccc2ccc(Cl)cc12 (configuration not stated) | 53.2% (inactive) |
| Cc1ccc(S(=O)(=O)N(CC[C@@H]2C[C@H]2c2cc3ccccc3o2)C(=O)NC2CCCCC2)cc1 | 95.4% (inactive) |
| Clc1ccc2[nH]c3c(NCCCN4CCOCC4)ncnc3c2c1 | 80.3% (inactive) |
| Fc1ccc(Nc2ccc3cc(OCCCN4CCOCC4)ccc3n2)cc1F | 48.6% (inactive) |
| CNC(=O)NCC1OC(n2cnc3c(NC(=O)Nc4ccccc4)ncnc32)C2OC(C)(C)OC12 (configuration not stated) | 105% (inactive) |
| CCN(CC)CCOC(=O)Nc1ccccc1Cl | 92.1% (inactive) |
| N=C(N)c1ccc(-c2ccc(-c3ccc(Cl)c(Cl)c3)o2)cc1 | -91.1% (active) |
| Cc1[nH]c(-c2nc3ccccc3[nH]2)c(C)c1C(=O)N1CCc2sccc2C1 | 99.7% (inactive) |
| CC(C)(C)c1ccc(C(=O)Nc2sc3c(c2C(N)=O)CCC(=O)C3)cc1 | 23.8% (inactive) |
| Cc1nc(Nc2ccccn2)sc1C(=O)/C=C/c1ccc(Br)cc1 | 96.9% (inactive) |
| C/C(=N\NC(=O)Cn1c(-c2ccc(S(C)(=O)=O)cc2)nc2cc(Cl)ccc21)c1ccc(Cl)cc1 | 92.1% (inactive) |
| CCOC(=O)c1c(C)[nH]c(C(=O)CCC(=O)OC)c1C | 92.9% (inactive) |
| C=C1C(=O)O[C@H]2[C@H]1CC/C(COC(=O)NCc1ccc(Cn3c(=O)sn(CCCCl)c3=O)cc1)=C\CC[C@@]1(C)O[C@@H]21 | 38.1% (inactive) |
| COc1cc(C2C=C(c3cccc(NC(C)=O)c3)Nc3ncnn32)cc(OC)c1OC (configuration not stated) | 50.1% (inactive) |
| O=C(Oc1ccc[nH]c1=O)c1cc([N+](=O)[O-])cc([N+](=O)[O-])c1 | 101% (inactive) |

| Structure (SMILES) | growth |
| --- | --- |
| COc1ccc(Oc2nc(Nc3ccc(N4CCOCC4)nc3)ncc2NC(=O)c2cc(OC)cc(OC)c2)cc1 | 67.4% (inactive) |
| COC(=O)c1ccc2oc(NC(=O)c3ccc(N4CCOCC4)c([N+](=O)[O-])c3)nc2c1 | 108% (inactive) |
| O=C1Nc2ccccc2/C1=N/N=C/c1ccc(OC2OC(CO)C(O)C(O)C2O)cc1 (configuration not stated) | 109% (inactive) |
| C=CC(=O)Nc1cccc(C)c1Nc1cc(-c2cccnc2Cc2c(C)c(OC)cc(OC)c2C)ncn1 | 16% (inactive) |
| OC(COc1cccc2ccccc12)CN1CCN(c2ccccc2)CC1 (configuration not stated) | 94.2% (inactive) |
| CC(=O)Nc1cccc(C2=CC(c3ccc(C)cc3)n3ncnc3N2)c1 (configuration not stated) | 95% (inactive) |
| O=C(CC12CC3CC(CC(C3)C1)C2)NCCOCCOCCNC(=O)c1cc2c(o1)C(=O)c1ccccc1C2=O | -29.1% (active) |
| N=C(N)c1ccc(-c2ccc(/C=C/c3ccccc3)s2)cc1 | -38.3% (active) |
| CNC1(C#N)CCN(Cc2ccccc2)CC1 | 73.1% (inactive) |
| O=C(/C=C/C12c3ccccc3C(c3ccccc31)C1C(=O)N(c3ccccc3)C(=O)C12)c1ccc(Cl)cc1 (configuration not stated) | 8.93% (active) |
| CCNCCNc1cc(-c2ccc(Cl)cc2)c(C#N)c2nc3ccccc3n12 | -57.9% (active) |
| CN(C)c1ccc2cc(-c3ccccc3F)c(N)nc2c1 | 34% (inactive) |
| O=C1Nc2ccccc2/C1=N/N=C/c1c[nH]c2ccccc12 | 91.9% (inactive) |
| COc1ccc(/C=C(\C#N)n2nnc3ccccc32)cc1 | 7.4% (active) |
| N#Cc1c(Oc2ccc([N+](=O)[O-])cc2)nc2sc3cc(Cl)ccc3n2c1=N | 64.3% (inactive) |
| O=C(NCCOCCOCCOCCNC(=O)c1cc2c(o1)C(=O)c1ccccc1C2=O)NC12CC3CC(CC(C3)C1)C2 | 3.51% (active) |
| O=C(Oc1ccc([N+](=O)[O-])cc1)c1ccc(CBr)cc1 | 108% (inactive) |
| CCn1c(Sc2nnc(NC(=O)CCN3CCCC3)s2)nc2c1c(=O)n(C)c(=O)n2C | 106% (inactive) |
| CC(=[N-])N1CCC[C@@H](Nc2c3ccccc3nc3ccccc23)C1.[Cl][Pt].[NH-]CCC[NH-] | 53.5% (inactive) |
